Results published in PubChem BioAssay AID1159580 (chemical genetic matrix, 2015).
About 2,000 (36%) of roughly 5,500 compounds were called active. Another 18% or so got no clear call; they are omitted. Cut-off read from the data, not from the text of the source: active = normalized growth mostly below about 0.91 (no sharp cut-off); inconclusive = no clear call, values can overlap the other calls; inactive = mostly above about 0.92. The list shows a part of the results.

Experiment: chemical genetic growth profiling, strain panel (AID 1159580);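 note: tested at 20 µM; growth read once vehicle control cultures reached saturation at 30 °C; 1 = growth at the plate median or of vehicle wells; lower values mean less growth of the strain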
Details: growth OD

Measured: normalized growth

CC1CCc2cc(F)cc3c(=O)c(C(=O)O)cn1c23 (configuration not stated)
inactive: S. cerevisiae deletion strains, locus YJR075W, strain HOC1, stronger effect = lower value 0.967 | S. cerevisiae deletion strains, locus YKL009W, strain mrt4, stronger effect = lower value 0.957 | S. cerevisiae deletion strains, locus YKL068W, stronger effect = lower value 0.985 | S. cerevisiae deletion strains, locus YKL085W, strain MDH1 (second series), stronger effect = lower value 0.974 | S. cerevisiae deletion strains, locus YKL085W, strain MDH1, stronger effect = lower value 0.974 | S. cerevisiae deletion strains, locus YKL160W, strain elf1, stronger effect = lower value 0.971 | S. cerevisiae deletion strains, locus YKL190W, strain CNB1, stronger effect = lower value 0.991 | S. cerevisiae deletion strains, locus YKR001C, strain vps1, stronger effect = lower value 0.998 | S. cerevisiae deletion strains, locus YKR026C, strain gcn3, stronger effect = lower value 0.989 | S. cerevisiae deletion strains, locus YKR091W, strain srl3, stronger effect = lower value 0.994 | S. cerevisiae deletion strains, locus YLL001W, strain dnm1, stronger effect = lower value 0.966 | S. cerevisiae deletion strains, locus YLL026W, stronger effect = lower value 0.995 | S. cerevisiae deletion strains, locus YLL041C, strain sdh2, stronger effect = lower value 0.989 | S. cerevisiae deletion strains, locus YLR027C, strain aat2, stronger effect = lower value 0.988 | S. cerevisiae deletion strains, locus YLR039C, strain RIC1, stronger effect = lower value 0.892 | S. cerevisiae deletion strains, locus YLR058C, strain SHM2, stronger effect = lower value 0.983 | S. cerevisiae deletion strains, locus YLR102C, strain apc9, stronger effect = lower value 0.982 | S. cerevisiae deletion strains, locus YLR113W, strain HOG1, stronger effect = lower value 0.955 | S. cerevisiae deletion strains, locus YLR221C, strain rsa3, stronger effect = lower value 0.973 | S. cerevisiae deletion strains, locus YLR258W, strain gsy2, stronger effect = lower value 0.982 | S. cerevisiae deletion strains, locus YLR262C, strain YPT6 (second series), stronger effect = lower value 0.952 | S. cerevisiae deletion strains, locus YLR262C, strain YPT6, stronger effect = lower value 0.867 | S. cerevisiae deletion strains, locus YLR268W, strain sec22, stronger effect = lower value 0.894 | S. cerevisiae deletion strains, locus YLR320W, strain mms22, stronger effect = lower value 0.972 | S. cerevisiae deletion strains, locus YLR330W, strain CHS5, stronger effect = lower value 1.01 | S. cerevisiae deletion strains, locus YLR342W, strain FKS1 (second series), stronger effect = lower value 0.978 | S. cerevisiae deletion strains, locus YLR342W, strain FKS1, stronger effect = lower value 0.978 | S. cerevisiae deletion strains, locus YLR357W, strain rsc2, stronger effect = lower value 0.923 | S. cerevisiae deletion strains, locus YLR370C, strain arc18, stronger effect = lower value 0.991 | S. cerevisiae deletion strains, locus YLR371W, strain rom2, stronger effect = lower value 0.965 | S. cerevisiae deletion strains, locus YLR384C, strain iki3, stronger effect = lower value 0.985 | S. cerevisiae deletion strains, locus YLR418C, strain cdc73, stronger effect = lower value 0.96 | S. cerevisiae deletion strains, locus YML016C, strain PPZ1, stronger effect = lower value 0.986 | S. cerevisiae deletion strains, locus YML032C, strain rad52, stronger effect = lower value 0.95 | S. cerevisiae deletion strains, locus YML120C, strain ndi1, stronger effect = lower value 0.975 | S. cerevisiae deletion strains, locus YML124C, strain tub3, stronger effect = lower value 0.994 | S. cerevisiae deletion strains, locus YMR058W, strain fet3, stronger effect = lower value 0.998 | S. cerevisiae deletion strains, locus YMR078C, strain ctf18, stronger effect = lower value 0.961 | S. cerevisiae deletion strains, locus YMR125W, strain sto1, stronger effect = lower value 0.978 | S. cerevisiae deletion strains, locus YMR129W, stronger effect = lower value 0.992 | S. cerevisiae deletion strains, locus YMR205C, strain PFK2, stronger effect = lower value 0.968 | S. cerevisiae deletion strains, locus YMR223W, strain ubp8, stronger effect = lower value 0.992 | S. cerevisiae deletion strains, locus YMR231W, strain pep5, stronger effect = lower value 0.991 | S. cerevisiae deletion strains, locus YMR263W, strain SAP30, stronger effect = lower value 0.964 | S. cerevisiae deletion strains, locus YMR307W, strain GAS1, stronger effect = lower value 1.02 | S. cerevisiae deletion strains, locus YNL067W, strain RPL9B, stronger effect = lower value 0.962 | S. cerevisiae deletion strains, locus YNL071W, strain lat1, stronger effect = lower value 0.998 | S. cerevisiae deletion strains, locus YNL128W, strain TEP1, stronger effect = lower value 0.976 | S. cerevisiae deletion strains, locus YNL153C, strain GIM3, stronger effect = lower value 0.972 | S. cerevisiae deletion strains, locus YNL183C, strain NPR1, stronger effect = lower value 0.904 | S. cerevisiae deletion strains, locus YNL209W, strain ssb2, stronger effect = lower value 0.996 | S. cerevisiae deletion strains, locus YNL233W, strain BNI4, stronger effect = lower value 0.968 | S. cerevisiae deletion strains, locus YNL248C, strain rpa49, stronger effect = lower value 0.971 | S. cerevisiae deletion strains, locus YNL250W, strain rad50, stronger effect = lower value 0.973 | S. cerevisiae deletion strains, locus YNL271C, strain bni1, stronger effect = lower value 0.962 | S. cerevisiae deletion strains, locus YNL298W, strain CLA4, stronger effect = lower value 0.957 | S. cerevisiae deletion strains, locus YNL307C, strain MCK1, stronger effect = lower value 0.983 | S. cerevisiae deletion strains, locus YNL322C, strain KRE1 (second series), stronger effect = lower value 0.995 | S. cerevisiae deletion strains, locus YNL322C, strain KRE1, stronger effect = lower value 0.986 | S. cerevisiae deletion strains, locus YNR049C, strain mso1, stronger effect = lower value 0.987 | S. cerevisiae deletion strains, locus YNR052C, strain pop2, stronger effect = lower value 0.96 | S. cerevisiae deletion strains, locus YOL006C, strain TOP1, stronger effect = lower value 0.947 | S. cerevisiae deletion strains, locus YOL012C, strain htz1 0.784 | S. cerevisiae deletion strains, locus YOL147C, strain pex11, stronger effect = lower value 0.973 | S. cerevisiae deletion strains, locus YOR001W, strain rrp6, stronger effect = lower value 0.968 | S. cerevisiae deletion strains, locus YOR061W, strain CKA2, stronger effect = lower value 0.984 | S. cerevisiae deletion strains, locus YOR069W, strain VPS5, stronger effect = lower value 0.977 | S. cerevisiae deletion strains, locus YOR070C, strain gyp1, stronger effect = lower value 0.99 | S. cerevisiae deletion strains, locus YOR080W, strain dia2, stronger effect = lower value 0.992 | S. cerevisiae deletion strains, locus YOR083W, strain WHI5, stronger effect = lower value 0.969 | S. cerevisiae deletion strains, locus YOR106W, strain vam3, stronger effect = lower value 0.947 | S. cerevisiae deletion strains, locus YOR136W, strain idh2, stronger effect = lower value 0.98 | S. cerevisiae deletion strains, locus YOR144C, strain elg1, stronger effect = lower value 0.975 | S. cerevisiae deletion strains, locus YOR184W, strain ser1, stronger effect = lower value 0.959 | S. cerevisiae deletion strains, locus YOR231W, strain MKK1, stronger effect = lower value 0.982 | S. cerevisiae deletion strains, locus YOR265W, strain rbl2, stronger effect = lower value 0.982 | S. cerevisiae deletion strains, locus YOR270C, strain vph1, stronger effect = lower value 0.959 | S. cerevisiae deletion strains, locus YOR290C, strain snf2, stronger effect = lower value 0.955 | S. cerevisiae deletion strains, locus YOR316C, strain cot1, stronger effect = lower value 0.97 | S. cerevisiae deletion strains, locus YPL051W, strain arl3, stronger effect = lower value 0.984 | S. cerevisiae deletion strains, locus YPL055C, strain LGE1, stronger effect = lower value 0.985 | S. cerevisiae deletion strains, locus YPL078C, strain atp4, stronger effect = lower value 0.976 | S. cerevisiae deletion strains, locus YPL106C, strain sse1, stronger effect = lower value 0.963 | S. cerevisiae deletion strains, locus YPL240C, strain hsp82, stronger effect = lower value 0.974 | S. cerevisiae deletion strains, locus YPL241C, strain CIN2, stronger effect = lower value 0.997 | S. cerevisiae deletion strains, locus YPL256C, strain CLN2, stronger effect = lower value 0.974 | S. cerevisiae deletion strains, locus YPR119W, strain clb2, stronger effect = lower value 0.973 | S. cerevisiae deletion strains, locus YPR141C, strain kar3, stronger effect = lower value 0.961 | S. cerevisiae deletion strains, locus YPR163C, strain tif3, stronger effect = lower value 0.974 | S. cerevisiae deletion strains, locus YPR167C, strain met16, stronger effect = lower value 0.97 | S. cerevisiae deletion strains, strain wtn01, stronger effect = lower value 0.95 | S. cerevisiae strains, strain wild type, stronger effect = lower value 0.987
